# The list is not random: actives were taken first. Their share in the collection is about 9.3%.
# Rab9 promoter act: activates the Rab9 promoter. Huh7 Rab9 promoter-luciferase reporter, luminescence, 24 h. 2.8% of 320,000 active. AID 485297. Potency, µM (doses to about 9.22 µM), inactives show top-dose activation, negative = inhibition, usual class: activators; note: % of control where 0% means no effect; nearly all actives have a fitted effect of over 60% in size
#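 Huh7 cells stably carrying Rab9 promoter–luciferase reporter, plated 1500 cells/well, compound added after 2 h and incubated 24 h at 37 °C; luciferase luminescence then read after 10 min with detection reagent.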
# ELG1 genotoxic: genotoxicity induction in ELG1-luciferase HEK293T cells | HEK293T ELG1-luciferase reporter, luminescence, 16 h | Potency, µM (doses to about 46 µM), for the others: at the highest dose activity change, positive = activation, most hits filed as activators | 1.3% of 330,000 active; note: % of control where 0% means no effect; nearly all actives have a fitted effect of over 60% in size
#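 Step 1: seed 2,000 HEK293T ELG1-luciferase cells per well. Step 2: add compound or DMSO, incubate 16 hr at 37 °C. Step 3: ONE-Glo, 30 min at room temperature, read luminescence.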
# FLuc modulator: firefly luciferase modulation, counter-screen for miR-21 project. P08659. purified FLuc, Km substrates, luminescence inhibition. Potency, µM (highest dose often 57.5 µM), for inactives: at the top dose activity change, negative = inhibition, actives largely listed as inhibitors. 6.9% of 360,000 active. AID 588342;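 note: plate controls were vehicle for no effect and reference inhibitor for full effect; nearly all actives have a fitted effect of over 55% in size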
# Target sequence (P08659 whole entry, looked up): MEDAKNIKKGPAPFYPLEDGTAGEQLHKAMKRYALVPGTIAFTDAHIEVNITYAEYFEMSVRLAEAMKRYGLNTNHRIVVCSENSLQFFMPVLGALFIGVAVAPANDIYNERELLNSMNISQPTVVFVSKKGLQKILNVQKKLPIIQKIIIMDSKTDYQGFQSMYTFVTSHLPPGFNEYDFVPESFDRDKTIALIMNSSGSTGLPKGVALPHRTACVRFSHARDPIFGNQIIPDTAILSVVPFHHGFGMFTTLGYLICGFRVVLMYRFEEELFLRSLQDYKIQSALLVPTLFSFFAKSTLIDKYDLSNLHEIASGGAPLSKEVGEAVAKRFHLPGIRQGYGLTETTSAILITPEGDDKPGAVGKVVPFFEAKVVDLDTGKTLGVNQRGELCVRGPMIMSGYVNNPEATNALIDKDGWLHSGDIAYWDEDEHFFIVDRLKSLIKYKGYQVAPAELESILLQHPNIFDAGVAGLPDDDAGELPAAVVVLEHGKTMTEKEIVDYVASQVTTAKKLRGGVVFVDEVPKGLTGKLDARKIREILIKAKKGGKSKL
#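 Biochemical qHTS of compounds, final roughly 60 µM downward over six points, against 10 nM purified firefly luciferase using Km concentrations of substrates (10 uM D-luciferin, 10 uM ATP) in Tris acetate pH 7.5 buffer; luminescence output.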
# ELG1 DNA repair: inhibitors of ELG1-dependent DNA repair in HEK293T cells. HEK293T ELG1-luciferase reporter, luminescence, 16 h; DNA damage induced by 5-fluorouridine. Potency, µM (doses to about 46.1 µM), inactives show top-dose activity change, negative = inhibition, hits mostly inhibitors. 2.3% of 330,000 active; note: % is set by controls: 0 for no effect and ±100 for the full control effect; nearly all actives have a fitted effect of over 55% in size
#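 Quantitative HTS, concentration-response format. 2,000 cells/well co-treated with 5-fluorouridine and compound, 16 hr in 5% CO2 at 37 °C; ONE-Glo luminescence read after 30 min.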
# SMN2 splice enh: enhancers of SMN2 splice variant expression; HEK293 SMN2-luciferase splicing reporter, luminescence, 30-36 h; Potency, µM (titrated, usually from 46.1 µM), inactives show at the highest dose activity change, positive = activation, most hits filed as activators; 2.8% of 210,000 active; note: % of control where 0% means no effect; nearly all actives have a fitted effect of over 55% in size
#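 HEK293 cells carry an SMN2 […]–luciferase reporter in which exon 7 inclusion puts luciferase in frame. Cells were plated 10-12 h before compound addition, then incubated 30-36 h at 37C. ONE-Glo luminescence was read; sodium butyrate at 4.5 mM final served as control.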
# NPC1 prom act: activators of NPC1 promoter. Huh7 NPC1 promoter luciferase reporter, 24 h. AID 485313. Potency, µM (doses to about 9.22 µM), inactives show at the top dose activation, most hits filed as activators. 2.4% of 320,000 active; note: % of control where 0% means no effect; nearly all actives have a fitted effect of over 60% in size
#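 Huh7 reporter cells (NPC1 promoter driving luciferase) are dosed with compound for 24 h at 37 °C, 5% CO2; luciferase detection reagent is then added and luminescence measured after 10 min at ambient temperature.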
# Numbers without * were called inactive; ? = inconclusive; . = no result given; [ ] = dose if it differs, or a comment. Calls come from the whole dose curve; as a rule, active = well fitted curve in the direction sought with a large enough effect; inconclusive = small, poorly fitted or top-dose-only effect, or another doubt; inactive = no such curve, though single readings can be large; an effect the other way counts as inactive or inconclusive. Potency is the fitted concentration of half-maximal effect.
SMILES,Rab9 promoter act,ELG1 genotoxic,FLuc modulator,ELG1 DNA repair,SMN2 splice enh,NPC1 prom act
N#C/C(=C\c1ccc(Cl)cc1)c1nc(-c2ccco2)cs1,21%,13%,?,?,21%,21%
Nc1nc(-c2ccc(F)cc2)cs1,?,?,?,?,-3%,13%
O=c1c(Cl)c(Cl)cnn1Cc1ccccc1Cl,-36%,-19%,5%,10µM*,?,-20%
O=c1oc2ccccc2cc1-c1nnc(NCc2ccco2)s1,0.71µM*,?,2.7µM*,?,11µM*,1.1µM*
CCCc1ccc2oc(C(=O)NCCCN3CCOCC3)c(C)c2c1,1%[1.84 µM],?,13µM*,?,.,14%
COc1cc(/C=C2\SC(N3CCc4ccccc4C3)=NC2=O)cc(OC)c1OC,0%,7%,-7%,18µM*,10%,-2%
CCC[C@H]1NC(=O)[C@H](C)N(C)C(=O)C(C)(C)C(=O)C(C)NC(=O)[C@H](Cc2ccc(OC)cc2)N(C)C(=O)[C@H](C(C)C)N(C)C(=O)CNC(=O)[C@H](CC(C)C)N(C)C(=O)CNC(=O)[C@H]([C@@H](C)CC)OC(=O)[C@H]1C (stereo partly specified),.,0%,.,?,.,.
N#C/C(=C/c1ccncc1)c1nc2ccccc2c(=O)[nH]1,-8%,-1%,?,-1%,.,-2%
Cc1nc(Nc2ccc(Cl)cc2Cl)sc1C(=O)Nc1ccccc1,4%,-1%,17µM*,?,-12%,-2%
O=C(N/N=C\C=C\c1ccc2c(c1)OCO2)c1cccnc1,3%,4%,17µM*,?,-1%,8%
CC(C(=O)N1CCCCCC1)c1ccc([N+](=O)[O-])cc1 (stereo unspecified),9%,-2%,-2%,4%,.,9%
Cc1cccc(CCNC(=O)C2CCCN(S(=O)(=O)c3ccc4c(c3)oc(=O)n4C)C2)c1 (stereo unspecified),.,.,-1%,.,-3%,.
CCOc1ccc(/C=C2/SC(=S)N(n3c(C)ccc3C)C2=O)cc1,-2%,-6%,-2%,13%,-20%,-2%
C(/CCc1ccccc1)=N\Nc1nc2ccccc2[nH]1,22%,?,2.1µM*,1%,9%,14%
CC(C)(C)c1ccc(C(=O)Nc2ccc(Oc3cccnc3)nc2)cc1,-40%,-10%,8.5µM*,2.1µM*,.,-26%
CCC(=O)N1CCc2cc(Br)cc(S(=O)(=O)CCC(=O)Nc3cccc(CC)c3)c21,.,.,7%,.,1%,.
Cc1noc(C)c1CSCC(=O)Nc1nc(-c2ccc(F)c(F)c2)cs1,-5%,-4%,-1%,?,.,2%
COc1ccc(C(=O)N2CCC(C(=O)Nc3ccccc3Cl)CC2)cc1,.,.,-2%,.,-6%,.
OCCCNc1ncnc2c1cnn2-c1ccc(Cl)cc1,0.28µM*,?,1.9µM*,?,.,0.2µM*
O=C(/C=C/c1cccc(Oc2ccccc2)c1)N1CCOCC1,1.6µM*,?,15µM*,?,.,?
O=C(N/N=C/c1cc2c3c(c1O)CCCN3CCC2)c1ccccc1O,-26%,-12%,24µM*,?,-102%,-9%
CCN(Cc1ccccc1)C(=O)COC(=O)[C@@H]1CCCN1C(=O)c1cccs1,.,0%,.,10%,.,.
COc1ccc(-c2cc3ncc(C(C)=O)c(C)n3n2)cc1,1.3µM*,?,?,?,11µM*,2.2µM*
C=C1CSc2nc(=O)c3c4c(sc3n21)CCC4,0%,-7%,2%,21µM*,-3%,2%
N/C(=N\O)c1ccc(N2CCN(c3ncccc3C(F)(F)F)CC2)nc1,2.5µM*,?,12µM*,?,.,2.2µM*
SMILES,Rab9 promoter act,ELG1 genotoxic,FLuc modulator,ELG1 DNA repair,SMN2 splice enh,NPC1 prom act
C=CC[C@H](CC(=O)NCCO)C(=O)NCCOC(=O)[C@@H](CC=C)CC(=O)OC(C)(C)C,.,4%,.,20%,.,.
Cc1ccc(-n2c(C)cc(/C=c3/sc4nc5ccccc5n4c3=O)c2C)cc1,-28%,-1%,1.2µM*,?,-79%,-22%
COc1ccc(NC(=S)N2CCN(C(=O)c3ccccc3)CC2)cc1,-8%,-4%,0%,15%,3%,-1%
Cc1ccc(NC2CCCN(C(=O)C3CCCC3)C2)cc1C (stereo unspecified),0%,-5%,5%,-3%,.,-3%
O=C(Nc1nc2ccccc2[nH]1)C1CC1,0%,10%,?,18%,10µM*,-15%
COc1ccc(-c2csc3ncnc(N4CCN(CCO)CC4)c23)cc1,-7%,-4%,-1%,-27%,.,4%
O=C(NC(Cc1ccccc1)c1nc2ccccc2[nH]1)c1ccc(Cl)c([N+](=O)[O-])c1 (stereo unspecified),9%,-2%,-8%,?,.,-1%
O=c1oc(-c2ccccc2[N+](=O)[O-])nc2ccccc12,-1%,-4%,4%,?,33%,0%
Cc1cccc(-c2nc(C#N)c(N3CCCCCC3)o2)c1,18%,16µM*,11µM*,?,?,23%
Nc1cc(N)nc(SCC(=O)Nc2ccccc2N2CCOCC2)n1,0%,1%,1%,8%,.,2%
CC(C)Sc1ccc([N+](=O)[O-])cc1C(=O)Nc1ccncc1,-3%,2%,2%,-12%,.,2%
COc1ccc([C@H]2CC(=O)C=C(c3ccc(F)cc3OCc3ccccc3)C2)cc1OC,2%,-9%,-1%,?,.,-12%
CCn1cc([N+](=O)[O-])c(C(=O)Nc2ccc3c(c2)OCCO3)n1,?,?,19µM*,?,?,?
COc1ccc(CNC(=O)CCCn2ncn3c(cc4occc43)c2=O)cc1,-2%,1%[9.26 µM],4%,9%,.,0%
CCOC(=O)c1c(CSc2nc(C)cc(C)c2C#N)n(C)c2cc(Br)c(OC(C)=O)cc12,-9%,10%,-2%,?,-59%,-21%
CCOc1ccc(CCNC(=O)c2ccc(CS(=O)Cc3ccccc3Cl)o2)cc1 (stereo unspecified),8%,-7%,24µM*,23µM*,.,13%
O=C(/C=C/c1ccccc1)NC(=O)c1ccccc1O,?,?,1.7µM*,?,.,?
CCn1c(=O)c2cc(C(=O)N(CC(C)C)CC(C)C)sc2c2ccccc21,.,.,-1%,.,-3%,.
N#C/C(=C\c1cccs1)C(=O)Nc1ccccn1,1.6µM*,?,3.4µM*,?,.,2.2µM*
CC(=O)c1cccc(Nc2nc(-c3ccccc3)cs2)c1,1.3µM*,?,3.4µM*,?,11µM*,3.2µM*
Clc1ccc(CONc2ncnc3nonc23)c(Cl)c1,3.5µM*,3%,?,?,?,?
